Test results as given in PubChem BioAssay AID485341 (National Center for Advancing Translational Sciences (NCATS), 2010).
Screen size: about 330,000 compounds; about 1,700 (0.52%) were called active. This excerpt belongs to a sample that is enriched for actives. A number with no mark means an inactive call. Calls follow the shape of the dose curve; as a rule, active = well fitted inhibition curve with a large enough effect; inconclusive = small, poorly fitted or top-dose-only effect; inactive = no such curve, though single readings can be large or run the other way.

target: Beta-lactamase (Escherichia coli (strain K12)) (UniProt P00811); assay: qHTS Inhibitors of AmpC Beta-Lactamase (assay without detergent); conditions: AmpC nitrocefin hydrolysis, absorbance 480 nm, 0.0001% Triton; series mostly up to 57.1 µM; activity change, negative = inhibition: at the top concentration; also: nearly all actives have a fitted effect of over 20% in size;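 as to activity change, negative = inhibition: plate controls were no compound for no effect and no enzyme for full effect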
How it was run: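 AmpC (5.3 nM in the dispensed reagent) in 20 mM phosphate pH 7.0 with 0.01% (detergent screen) or 0.0001% Triton X-100 was preincubated with compounds for 15 min at room temperature. Nitrocefin was then added from an 800 uM solution, and hydrolysis was followed at 480 nm.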
Potency is read from the fitted curve at half-maximal effect.

Chain of Beta-lactamase (Escherichia coli (strain K12)) (P00811 whole entry, looked up): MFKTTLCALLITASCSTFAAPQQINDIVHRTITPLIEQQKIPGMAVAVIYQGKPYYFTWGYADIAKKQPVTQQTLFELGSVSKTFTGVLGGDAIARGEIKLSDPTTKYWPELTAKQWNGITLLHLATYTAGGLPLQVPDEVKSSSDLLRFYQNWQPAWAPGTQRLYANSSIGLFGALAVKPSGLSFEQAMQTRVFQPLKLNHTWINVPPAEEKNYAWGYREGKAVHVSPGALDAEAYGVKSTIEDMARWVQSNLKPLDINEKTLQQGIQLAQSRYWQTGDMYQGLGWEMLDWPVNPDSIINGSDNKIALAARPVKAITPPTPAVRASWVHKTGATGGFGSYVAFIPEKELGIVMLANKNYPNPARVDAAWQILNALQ

Row | SMILES | activity change, negative = inhibition | Potency
1 | c1nc(COc2nsnc2N2CCOCC2)cs1 | 20.9% | 
2 | O=C(Cn1cc2c(n1)CCCCC2)NCCN1CCOCC1 | -5.23% | 
3 | Cc1cc(NC(=O)CS(=O)(=O)c2cn(C)c3ccccc23)no1 |  | 10 µM (active)
4 | CCC(CC)C(=O)N1CC(=O)Nc2ccc(Br)cc2C1c1ccccc1 (stereo unspecified) |  | 0.891 µM (active)
5 | Cc1c(Cl)cccc1NC(=O)CC1SC(=NCC2CCCO2)NC1=O (stereo unspecified) | -26.1% | 
6 | Clc1cccc(CN2COc3c(cc(Cl)c4cccnc34)C2)c1 |  | 35.5 µM (active)
7 | Cc1nc(SCC(=O)N2CCc3ccccc3C2)c2c(C)c(C)sc2n1 |  | 0.158 µM (active)
8 | COC(=O)C1=C(Nc2ccc(OC)cc2)C=C(C)C(C(=O)OC)C1c1ccc(C)cc1 (stereo unspecified) | 7.69% | 
9 | CCNC(=O)NC(=O)C(C)OC(=O)C1CCN(S(=O)(=O)c2ccccc2F)CC1 (stereo unspecified) | -3.92% | 
10 | Cc1ccc(C(=O)NNC(=O)CSc2nnc3ccccn23)cc1 | -13.5% | 
11 | COc1cccc(CNC(=O)CN(C)S(=O)(=O)c2ccc3c(c2)c(=O)n(C)c(=O)n3C)c1 | 19.8% | 
12 | COCCn1c(CN(Cc2ccccc2)Cc2ccccc2)nc2c1c(=O)n(C)c(=O)n2C | 176% | 
13 | Cc1nn(Cc2ccc(Cl)c(Cl)c2)c(C)c1NC(=O)c1cc(C2CC2)on1 |  | 10 µM (active)
14 | Cc1ccccc1Cn1nc(C)c(NC(=O)C(F)(F)F)c1C | 2.13% | 
15 | COc1ccc(CC(=O)N[C@@H]2c3cc(OC)c(OC)cc3C[C@H]2OCc2ccccc2)cc1 | 142% | 
16 | O=c1cc(O)nc(SCc2ccccc2Cl)[nH]1 |  | 3.16 µM (active)

Row | SMILES | activity change, negative = inhibition | Potency
17 | COc1cccc(/C=N/NC(=O)CNC(=O)c2ccc(S(=O)(=O)N3CCOCC3)cc2)c1OC | 8.54% | 
18 | Cc1ccccc1Nc1nnc(SCC(=O)c2cc3ccccc3o2)s1 | -49.2% | 
19 | CCOc1ccc(N2C(=O)CSC2=NC#N)cc1 | -31.8% | 
20 | Cn1cccc1Cc1nnc(SCC(=O)NCc2ccc3c(c2)OCO3)n1CCc1ccccc1 | 66.4% | 
21 | COc1ccc(-c2cc(C(=O)N(C)CC(=O)Nc3ccccc3Cl)c3ccccc3n2)cc1OC | 86.4% | 
22 | CNC[C@H]1Oc2c(NC(=O)C3CCCCC3)cccc2C(=O)N([C@H](C)CO)C[C@@H]1C | -6.12% | 
23 | Cc1cc(NC(=O)CSCc2nc(-c3cccc(Cl)c3)oc2C)no1 | -10.7% | 
24 | O=c1oc2ccccc2c(CNc2ccccc2)c1[N+](=O)[O-] | -36.5% | 
25 | O=[N+]([O-])c1cc(Cl)cc(/C=N/NC(=S)Nc2cc(S(=O)(=O)N3CCOCC3)ccc2Cl)c1O | -46.8% | 
26 | CCOP(=O)(OCC)C(Nc1ccc([N+](=O)[O-])cc1)c1ccc(Cl)cc1 (stereo unspecified) | 83.3% | 
27 | c1csc(-c2nnc(COc3ccc4c(c3)OCO4)o2)c1 | -26.4% | 
28 | CCCCN(C(=O)C1CCC1)c1c(N)n(Cc2ccccc2)c(=O)[nH]c1=O | -7.77% | 
29 | COc1ccccc1C(=O)Nc1ccc(OCc2nnc3c4ccccc4c(C)nn23)cc1 | 208% | 
30 | Cc1cc(-c2nnc(CCC(=O)NC(c3ccccc3)c3ccccc3)o2)no1 | 13.8% | 
31 | Cc1cc(=O)[nH]c(SCc2cccc(F)c2)n1 | -5.38% | 
